# Experimental data from PubChem BioAssay (NCI).
# The panel holds about 83,000 compounds, 20% with a hit somewhere; the sample as a whole holds those more often.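 Treatment: one concentration, 48 hours, 96-well format. Scoring: percent growth, with anything below 10 considered active.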 A number with no mark means an inactive call. Active and inactive are the calls of the source.
# Assays:
# Test in all cases: NCI-60 one-dose screen, 48 h (100 = growth as untreated, 0 = no growth, -100 = all killed)
# Conditions in all cases: 10 µM
# NCI-H23 lung = test system: NCI-H23 lung
# NCI-H226 lung = test system: NCI-H226 lung
# NCI-H460 lung = test system: NCI-H460 lung
# HOP-92 NSCLC = test system: HOP-92 NSCLC
# A549/ATCC NSCLC = test system: A549/ATCC NSCLC
# 786-0 renal = test system: 786-0 renal
# COLO 205 colon = test system: COLO 205 colon
# DU-145 prostate = test system: DU-145 prostate
# MALME-3M melanoma = test system: MALME-3M melanoma
# MDA-MB-231 breast = test system: MDA-MB-231 breast
# RXF 393 renal = test system: RXF 393 renal
# SF-268 CNS = test system: SF-268 CNS
# SF-295 CNS = test system: SF-295 CNS
# SF-539 CNS = test system: SF-539 CNS
# UACC-257 melanoma = test system: UACC-257 melanoma
# M14 melanoma = test system: M14 melanoma
# NCI-H522 lung = test system: NCI-H522 lung
# NCI-H322M lung = test system: NCI-H322M lung
# HOP-62 NSCLC = test system: HOP-62 NSCLC
# K-562 leukemia = test system: K-562 leukemia
SMILES,growth (NCI-H23 lung),growth (NCI-H226 lung),growth (NCI-H460 lung),growth (HOP-92 NSCLC),growth (A549/ATCC NSCLC),growth (786-0 renal),growth (COLO 205 colon),growth (DU-145 prostate),growth (MALME-3M melanoma),growth (MDA-MB-231 breast),growth (RXF 393 renal),growth (SF-268 CNS),growth (SF-295 CNS),growth (SF-539 CNS),growth (UACC-257 melanoma),growth (M14 melanoma),growth (NCI-H522 lung),growth (NCI-H322M lung),growth (HOP-62 NSCLC),growth (K-562 leukemia)
C[N+]1(CCCCC[N+]2(C)CCCC2)CCCC1,105%,83.8%,94.7%,74.6%,76.2%,118%,122%,93.2%,90%,89.5%,122%,97.1%,123%,93.7%,102%,98.5%,,,,
Nc1nc(Cl)nc2c1ncn2C1O[C@H](CO)[C@@H](O)[C@@H]1F (some centres undefined),-9.12% (active),2.75% (active),3.27% (active),38.4%,23.4%,-34.1% (active),37.6%,-3.84% (active),60.9%,70%,42.2%,9.03% (active),14.2%,37.7%,22.7%,-48.4% (active),,,,
Cc1cc(CC(C)CC(C)(C)C)n(O)c(=O)c1 (centres undefined) (tested in a mixture with another compound),14.6%,14.1%,3.41% (active),73.6%,20.2%,29%,95.5%,19.5%,8.49% (active),38.3%,42.1%,14.4%,6.87% (active),6.73% (active),-1.79% (active),-35.9% (active),,,,
Cc1cn(-c2cc(F)cc(NC(=O)c3ccc(C)c(Nc4nccc(-c5cccnc5)n4)c3)c2)cn1,94.2%,-12.3% (active),20.1%,-22% (active),19.3%,-6.06% (active),70.9%,65.4%,,6.14% (active),-1.37% (active),67.3%,,-39.8% (active),23.1%,60.2%,11.5%,,,
CCN1CC(CCN2CCOCC2)C(C(c2ccccc2)c2ccccc2)C1=O (centres undefined),105%,97.3%,108%,98.9%,101%,114%,110%,118%,120%,87.6%,107%,112%,89.9%,111%,105%,108%,,,,
O=C1Cc2cc(CCN3CCN(c4nsc5ccccc45)CC3)c(Cl)cc2N1,102%,99.5%,103%,64.9%,95.4%,106%,109%,95.4%,94.2%,89.5%,91.7%,92.9%,91.9%,105%,86.3%,105%,,,,
CN1CCN(c2cc3c(cc2F)c(=O)c(C(=O)O)cn3-c2ccc(F)cc2)CC1,95.8%,100%,98.5%,118%,102%,97.6%,107%,118%,96.3%,109%,116%,93.2%,99.8%,99.7%,105%,93%,,,,
C[C@H]1[C@H](OC(=O)CCC(=O)O)O[C@@H]2O[C@]3(C)CC[C@H]4[C@H](C)CC[C@@H]1[C@@]24OO3,19.9%,59.5%,25.5%,41.6%,42%,33.5%,-5.69% (active),82.7%,74.8%,65.1%,55.9%,55.6%,11.6%,31.9%,50.8%,39.7%,,,,
COc1cc(CNC(=O)C2CSC3(C)c4ccccc4C(=O)N23)cc(OC)c1OC (centres undefined),,,,88.4%,,,,,,,,,,,,,,99.7%,90.1%,
CCCN1CN2C(=O)N3CN(CCC)CN4C(=S)N(C1)C2C34 (centres undefined),,,,101%,,,,,,,,,,,,,,87.6%,84.7%,
O=C(Nc1ccccc1)Nc1ncnc2c1ncn2-c1ccccc1,,59.1%,7.9% (active),,44.5%,12.1%,86.1%,99.2%,76.5%,68.3%,95.4%,92.5%,31%,82.8%,,,74.4%,,,98.7%
COc1ccc(C(c2ccc(OCCN(C)C)cc2)c2cc3ccccc3c3ccccc23)cc1 (centres undefined),,87.5%,-28.6% (active),63.6%,55%,50.6%,-50.6% (active),34.2%,-43.4% (active),17.1%,49.5%,67.3%,58%,66.9%,,-72.3% (active),75%,,92.5%,-29.9% (active)
CCOC(=O)c1cc(C(=O)c2cc(OC)c(OC)c(OC)c2)n2nc(C)ccc12,,79.5%,9.56% (active),50.1%,26.8%,54.4%,-39.4% (active),21.1%,77.9%,45.8%,33.6%,56.2%,41%,15%,55.5%,21%,3.82% (active),,51.2%,9.56% (active)
C=C1CCC2(C#N)[C@H]3[C@H](CC[C@@H]2C)[C@@H](C)C[C@@H](CC(C)(C)NC(=O)CN2CCC2=O)[C@H]13 (some centres undefined),,60.6%,52.1%,,67.3%,,54%,89.5%,83.2%,47.6%,55.5%,63.3%,60.5%,47%,80.8%,54.9%,46.6%,96.1%,,
Cc1cc(NC(=O)c2ccc(C)c(Nc3nccc(-c4cccnc4)n3)c2)cc(-n2cnc(C)c2)c1,,-17.6% (active),2.48% (active),25.3%,47.1%,-30% (active),4.18% (active),32.3%,,18.5%,-3.26% (active),73.3%,-13.4% (active),21.1%,87%,30.9%,59.3%,,,-36.2% (active)
Cc1cc(CSc2ccccc2C(=O)N2CC=C(c3ccccc3)CC2)on1,,88.4%,100%,93.4%,94.6%,94.5%,107%,107%,95.8%,95.3%,107%,108%,99.6%,92.9%,,108%,75.3%,,92.2%,89.1%
COc1cc(/C=C2\CCCC3=C2N=C2SC(C)=CN2C3c2cc(OC)c(OC)c(OC)c2)cc(OC)c1OC (centres undefined),,-56.7% (active),1.37% (active),,-23.4% (active),-18.1% (active),-71% (active),-26.9% (active),4.83% (active),18.9%,-71.9% (active),14.7%,2.48% (active),7.53% (active),-27% (active),2.47% (active),-21.8% (active),,-19.6% (active),20.4%
CCCCN(CCCC)C(=O)[C@H](CC)[C@@H]1CC[C@@H](C)[C@@H]([C@H](C)[C@@H](O)[C@@H](C)C(=O)[C@H](CC)C2O[C@]3(C=CC(=O)[C@]4(CC[C@@](C)([C@H]5CC[C@](O)(CC)[C@H](C)O5)O4)O3)[C@H](C)C[C@@H]2C)O1 (some centres undefined),,15.3%,19.7%,-6.89% (active),30.3%,47.7%,21.3%,84.9%,-5.97% (active),46.8%,47%,68.6%,2.72% (active),59.6%,21.3%,30%,13.2%,,42.1%,24.4%
CC1C(=NC(=O)c2cnccn2)C(C)C(c2ccc(Cl)cc2)NC1c1ccncc1 (centres undefined),,101%,108%,,92.9%,90.8%,,114%,,97%,100%,108%,117%,86.1%,94.3%,91.9%,70.9%,,97.7%,
O=C1c2ccccc2-c2c1c1cccnc1c(=O)n2C[C@H](O)CO,,78.8%,14.6%,,31.9%,55.2%,53.9%,80.9%,66.8%,75.7%,91%,75.3%,50.3%,52%,,75.4%,44.4%,,,76.6%
